Screens deposited in PubChem BioAssay by several laboratories.
Hits are enriched below; roughly 2.3% of the tested compounds scored in any of these assays.
Bcl-xL primary: inhibitors of human Bcl-xL, primary screen, biochemical, fluorescence polarization, HTS. Bcl-2-like protein 1 (Homo sapiens), Q07817. GST-Bcl-xL / FITC-Bim BH3 peptide fluorescence polarization. inhibition, % at 10.9 µM. hit rate 0.7% among 320,000. AID 2129, 2009;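 active means inhibition above the mean of all tested compounds plus 3 SD, cutoff set per campaign, cut at about 30% in these data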;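 further: 0% = DMSO wells and 100% = unlabeled Bim-BH3 peptide competitor; inhibitors lower millipolarization by displacing the labeled peptide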
Target sequence (Q07817 whole entry, looked up): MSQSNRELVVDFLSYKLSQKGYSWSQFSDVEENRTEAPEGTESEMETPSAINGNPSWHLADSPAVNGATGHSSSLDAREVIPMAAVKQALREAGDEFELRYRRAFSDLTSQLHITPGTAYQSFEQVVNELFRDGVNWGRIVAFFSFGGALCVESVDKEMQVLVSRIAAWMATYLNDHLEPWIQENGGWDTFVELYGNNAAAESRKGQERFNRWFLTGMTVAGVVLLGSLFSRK
MCL1-BIM inh: inhibitors of MCL1 binding to BIM-BH3, primary screen, biochemical, fluorescence polarization; Induced myeloid leukemia cell differentiation protein Mcl-1 (Homo sapiens), Q07820; GST-MCL1 / FITC-Bim-BH3 fluorescence polarization; inhibition, % at 10.9 µM; hit rate 0.68% among 320,000;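 active means inhibition above the mean inhibition of all tested compounds plus 3 SD, set per campaign, cut at about 40% in these data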;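 further: 0% = DMSO wells and 100% = unlabeled Bim-BH3 peptide control; higher means more loss of mP so more displacement of Bim peptide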
GLD-1 RNA inh: GLD-1/TGE RNA complex disruptors, primary screen, biochemical, fluorescence polarization; Female germline-specific tumor suppressor gld-1 (Caenorhabditis elegans), Q17339; purified GLD-1 + fluorescein TGE RNA; inhibition, % at 5.96 µM; hit rate 0.44% among 320,000; AID 2280, 2010;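 active means percent inhibition above a per-plate cutoff, the plate mean of test compounds plus 3 SD, cut at about 30% in these data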;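 further: 0% = DMSO wells with GLD-1 and probe and 100% = wells lacking GLD-1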
Mcl1 Bid PPI: Mcl-1/Bid binding inhibitors, primary screen, biochemical, TR-FRET, 1536-well; TR-FRET Mcl-1/Bid-Dy647 peptide binding; inhibition, % at 21.7 µM; hit rate 0.97% among 220,000; AID 1021, 2008;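 active means compounds that cut the binding signal by more than half at the single screening dose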;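 further: His-tagged Mcl-1 with europium anti-His antibody binding Bid BH3 peptide; 0% = Mcl-1 plus peptide wells and 100% = peptide-only wells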
Mcl1-Noxa inh: Mcl-1/Noxa binding inhibitors, primary screen, biochemical, TR-FRET, 1536-well | TR-FRET Mcl-1/Noxa peptide binding, 2 h | inhibition, % at 21.7 µM | hit rate 1.5% among 220,000;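 active means compounds that cut the protein-peptide binding signal by more than 50% relative to plate controls in a single-dose test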;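 further: His-tagged Mcl-1 with rhodamine Noxa BH3 peptide and terbium anti-His antibody; 0% = Mcl-1 plus Noxa peptide wells and 100% = peptide-only wells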
Mcl-1 Bim block: inhibitors of Bim peptide binding to Mcl-1, primary screen, biochemical, bead-based flow cytometry, multiplex; Induced myeloid leukemia cell differentiation protein Mcl-1 (Homo sapiens), Q07820; Bim peptide-Mcl-1 binding; inhibition, % at 10 µM; hit rate 0.1% among 190,000; AID 1009, 2008; in the data active means inhibition above about 40%;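 further: 0% = no compound tracer wells and 100% = peptide blocker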
* = called active by the depositor; · = no result shown.

SMILES	Bcl-xL primary	MCL1-BIM inh	GLD-1 RNA inh	Mcl1 Bid PPI	Mcl1-Noxa inh	Mcl-1 Bim block
O=C1OCc2cccc([N+](=O)[O-])c21	0	0	7	3	0	-1
CN(C)Cc1nc2c([nH]1)c(=O)n(C)c(=O)n2C	3	4	0	-23	8	2
Cc1ccc2nc(-c3ccc(NC(=O)CSCC(=O)O)cc3)sc2c1	10	0	-1	19	9	·
CCCCC(=Nc1ccc(N)cc1)C1=C(O)C(C(=O)OC)C(C)(C)CC1=O (stereo unspecified)	32*	32	8	-39	14	0
CC(C)NC(=O)c1sc2nc(-c3cccs3)cc(-c3cccs3)c2c1N	1	-7	-9	17	52*	2
Cc1ccc(-c2cc(C(=O)Nc3sc4c(c3C(=O)NCc3ccco3)CCC4)[nH]n2)c(O)c1	1	7	-5	34	49	-20
COc1cccc(C(=O)Oc2c(CN3CCOCC3)cc(Cl)c3cccnc23)c1	7	11	1	-41	-19	-2
Cc1ccc(N2C(=O)c3ccc(C(=O)Nc4cccnc4)cc3C2=O)c(C)c1	4	-1	-2	4	17	-3
Cc1ccccc1OCCCC(=O)Nc1ccc(N2CCOCC2)cc1	4	0	-7	-27	51*	35
O=C(N/N=C/c1cccc2ccccc12)c1cccc(F)c1	1	6	0	·	·	·
Cc1ccc(-c2nn(CC(=O)NCc3cc(-c4nn(C)c(=O)c5ccccc45)ccc3C)c(=O)c3ccccc23)cc1	7	3	2	79*	-48	1
O=C(O)CCCN1C(=O)/C(=C\c2ccc(-c3nc4ccccc4s3)o2)SC1=S	16	23	-7	87*	104*	·
CC(/C=N/NC(=O)Cc1cccs1)=C\c1ccco1	6	3	-4	-39	24	0
CSc1nc(SCC(N)=O)c2c3c(sc2n1)CN(C)CC3	19	20	-4	-11	33	0
CCCS(=O)(=O)c1c(S(=O)(=O)CCC)c2c(C)cccn2c1C(=O)N/N=C/c1cc(O)cc(O)c1	-1	1	-5	-64	-61	0
CN(CCOC(=O)C1c2ccccc2Oc2ccccc21)C(C)(C)C	3	0	6	97*	12	0
COc1cc(/C=C/C(=O)OC(C)C(=O)NC2CCCCC2C)cc(Cl)c1OC (stereo unspecified)	-3	-3	8	·	·	·
CSc1cccc(NC(=O)c2ccccc2N(C)S(C)(=O)=O)c1	-5	-9	-4	1	2	-4
O=C(CCCOc1ccccc1)N1CCN(c2ccccc2)CC1	1	-4	2	59*	-13	2
COc1ccc(Nc2cc(Nc3cccc(OC)c3)ncn2)cc1	2	-8	-3	·	·	·
O=C(Nc1ccc2[nH]c3c(c2c1)CCCC3)c1ccco1	52*	40*	30	-16	11	0
O=C(N=Nc1c(O)[nH]c2ccc([N+](=O)[O-])cc12)c1ccccc1[N+](=O)[O-]	4	8	3	-8	14	·
CCOC(=O)CC1=CSC2=NS(=O)(=O)CCN12	6	11	1	-3	74*	-4
CCn1c(SCC(=O)NC(=O)NCc2ccco2)nc2sc(C)c(C)c2c1=O	11	26	0	-6	55*	-1
CCCCCCn1cnc2c(c1=O)c1nc3ccccc3nc1n2/N=C/c1ccco1	·	·	·	58*	39	-1
CCN1CCCC1CNc1ncnc2c1[nH]c1ccc(Cl)cc12 (stereo unspecified)	2	3	1	6	73*	-2
COc1ccccc1NC(=O)CSc1nc2ccccc2cc1Cc1ccccc1	-10	-7	1	73*	-22	-4
Nc1ccc(-c2ccc(N)c([N+](=O)[O-])c2)cc1[N+](=O)[O-]	3	10	-1	15	51*	2
Cc1cc2ccccc2n2c(SCC(=O)NCc3cccs3)nnc12	7	8	4	7	67*	5
Cc1ccc(/C=C/C(=O)Nc2sc3c(c2C#N)CCCC3)o1	5	6	3	14	51*	-4
